# Source: PubChem (several laboratories)
# Shown are actives, neighbours in structure and some others; about 2.7% of the full set was active somewhere.
# Pf gamet viab – late stage P. falciparum gametocyte viability inhibitors, primary screen, ATP luminescence, HTS; P. falciparum stage V gametocytes, 24 h; inhibition, % at 10.9 µM; 0.065% of 150,000 active;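 active = inhibition above the mean plus 3 SD of compounds within the control limits, set per campaign, cut at about 38% in these data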
# Mcl1-Bid inh – Mcl-1/Bid binding inhibitors, primary screen, biochemical, TR-FRET, 1536-well. Induced myeloid leukemia cell differentiation protein Mcl-1 (Homo sapiens), Q07820. 0.97% of 220,000 active. TR-FRET Mcl-1/Bid-Dy647 peptide binding. inhibition, % at 21.7 µM;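 active = compounds that cut the binding signal by more than half at the single screening dose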;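 note: His-tagged Mcl-1 with europium anti-His antibody binding Bid BH3 peptide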
# Mcl1-Noxa inh – Mcl-1/Noxa binding inhibitors, primary screen, biochemical, TR-FRET, 1536-well | Induced myeloid leukemia cell differentiation protein Mcl-1 (Homo sapiens), Q07820 | TR-FRET Mcl-1/Noxa peptide binding, 2 h | inhibition, % at 21.7 µM | 1.5% of 220,000 active | AID 1022, 2008;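 active = compounds that cut the protein-peptide binding signal by more than 50% relative to plate controls in a single-dose test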;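 note: His-tagged Mcl-1 with rhodamine Noxa BH3 peptide and terbium anti-His antibody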
# Mcl-1 Bim block – inhibitors of Bim peptide binding to Mcl-1, primary screen, biochemical, bead-based flow cytometry, multiplex; Bim peptide-Mcl-1 binding; inhibition, % at 10 µM; 0.1% of 190,000 active; AID 1009, 2008; in the data active = inhibition above about 40%
# eIF4E-4G inh – eIF4E–eIF4G protein interaction inhibitors, primary screen, biochemical, uHTS, TR-FRET, eIF4GI fragment; Eukaryotic translation initiation factor 4E (Mus musculus) + Eukaryotic translation …; 0.37% of 220,000 active; TR-FRET eIF4E-eIF4GI(517-606) binding, 2 h; inhibition, % at 21.7 µM;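 active = inhibition above about 30%, limit read from the data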
# 14-3-3 Bad PPI – inhibitors of 14-3-3 zeta/Bad binding, primary screen, biochemical, TR-FRET, bovine 14-3-3 zeta | TR-FRET 14-3-3zeta/Dy647-pBad peptide displacement, 1 h | inhibition, % at 21.7 µM | 0.71% of 220,000 active;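 active = inhibition above about 70%, limit read from the data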
# Numbers stand for hits; 0 = inactive; - = no result shown; [ ] = remark or other dose.
SMILES,Pf gamet viab,Mcl1-Bid inh,Mcl1-Noxa inh,Mcl-1 Bim block,eIF4E-4G inh,14-3-3 Bad PPI
O=C(COC(=O)C1CCN(S(=O)(=O)c2ccc3c(c2)OCCO3)CC1)Nc1cc(C(F)(F)F)ccc1Cl,0,0,0,0,0,0
Cc1cc(C)n(CC2CC(=O)N(c3ccc(Cl)cc3)C2=O)n1 (configuration not stated),0,0,0,-,0,0
N#C/C(=C\c1ccc(N2CCCC2)c([N+](=O)[O-])c1)c1nc2ccccc2[nH]1,0,68,0,0,0,0
COc1cc(/C=C2\SC(=S)NC2=O)ccc1OS(=O)(=O)c1ccccc1,-,0,79,0,0,0
CCOC(=O)C1C(c2cccs2)NC(=O)N(C)C1(O)C(F)(F)F (configuration not stated),-,61,0,0,0,0
Nc1ccc(Cc2ccc(N)c(O)c2)cc1O,0,0,87,0,0,0
O=C(COC(=O)c1cccc(Cl)c1)Nc1cc(Cl)ccc1Oc1ccccc1,0,0,0,0,0,0
CC(C)(C)n1cn[nH]c1=S,0,0,0,-,0,0
O=C(NCc1ccccc1)c1ccc(CS(=O)(=O)Cc2ccccc2F)o1,0,0,0,0,0,0
O=C(O)C1Nc2c(C(=O)N3CCOCC3)cccc2C2C=CCC12 (configuration not stated),-,0,80,0,0,0
COc1ccc(NC(=S)N2CCCC2)c(OC)c1,0,0,0,0,0,0
O=C(Cn1nc(C(F)(F)F)c2c1CCCC2)NCc1ccco1,0,97.6,0,0,0,0
Cc1cc(C)cc(OCC(=O)N/N=C/c2ccccn2)c1,0,0,0,-,0,0
CNc1cccccc1=S,0,0,57.9,0,0,0
c1ccc(Cn2nnc3c(NCc4ccc5c(c4)OCO5)ncnc32)cc1,0,52.2,0,-,0,0
O=C(Nc1cccnc1)c1ccc(NS(=O)(=O)c2cc([N+](=O)[O-])ccc2Cl)cc1,0,0,0,-,0,0
CCOC(=O)N1CCC(N2CCN(S(=O)(=O)c3ccc(C)cc3)CC2)CC1,0,0,0,0,0,0
CCn1c(=N)n(CC(=O)c2cccc([N+](=O)[O-])c2)c2ccccc21,0,0,0,0,0,74[fluorescence artefact?]
CC1CCN(CCCn2c(=S)[nH]c3c(sc4ccc([N+](=O)[O-])cc43)c2=O)CC1,0,0,0,0,0,0
C#CCOCCOCCOCCNc1nc(N2CCN(C(=O)Cn3cc(CCCN=C(N)N)nn3)CC2)nc(N2CCN(C(=O)[C@H]([C@@H](C)CC)n3cc(CCC(=O)O)nn3)CC2)n1,0,0,0,0,0,0
Fc1ccc(-c2nnc(SCc3cccnc3)o2)cc1,0,0,0,0,0,0
COc1cc(OC)cc(-c2cc(N)n(S(=O)(=O)c3cccc4nsnc34)n2)c1,0,0,0,-,0,0
CCOC(=O)c1c(C)[nH]c(C(=O)OCC(=O)Nc2cc(C)c(Cl)cc2OC)c1C,-,0,0,0,0,0
COc1ccccc1N1CCN(CC(=O)NCC2CCCO2)CC1 (configuration not stated),-,0,0,0,0,75
COc1ccc(C(Nc2ccccn2)c2oc(CO)cc(=O)c2O)cc1 (configuration not stated),0,0,65,0,0,0
SMILES,Pf gamet viab,Mcl1-Bid inh,Mcl1-Noxa inh,Mcl-1 Bim block,eIF4E-4G inh,14-3-3 Bad PPI
CCn1cc(C(=O)OCC(=O)c2cc(C)n(-c3ccc(OC(F)F)cc3)c2C)c(=O)c2ccc(C)nc21,0,0,0,0,45[fluorescence artefact?],0
Cc1ccc(C(=O)Nc2ccccc2SCC2CSc3nc4ccccc4c(=O)n32)cc1 (configuration not stated),0,53,0,0,0,0
C=C1c2cccc(O)c2C(O)=C2C(=O)[C@]3(O)C(O)=C(C(N)=O)C(=O)[C@@H](N(C)C)[C@@H]3[C@@H](O)[C@H]12,-,0,0,0,0,0
O=c1[nH]c(CN2CCc3ccccc3C2)nc2ccccc12,-,0,0,0,0,0
Cc1cc2c(cc1[N+](=O)[O-])NC(CNC(C)C)CC2 (configuration not stated),-,0,0,-,0,0
COc1ccc(N2CCN(C(=O)CCNC(=O)Cn3ccc4ccccc4c3=O)CC2)cc1,0,0,0,0,78,0
COC(C[C@H](O)C[C@H](O)COCc1ccccc1)OC,0,0,0,-,0,0
Cc1cc(C)c(S(=O)(=O)CCC(C)C)c(=O)[nH]1,0,0,0,0,0,0
O=C(Cn1cnc2c(nnn2Cc2ccccc2)c1=O)NCc1ccccc1Cl,0,0,0,-,0,0
COc1ccc(CC2(C)OC(c3ccc(Cl)cc3)=NN2C(C)=O)cc1 (configuration not stated),0,0,0,0,0,0
CCNC(=O)COC(=O)c1cc(-c2ccc(OC)cc2)nc2ccccc12,-,0,0,0,0,0
Fc1ccc(C2=Nc3cccc4cccc(c34)N2)cc1,0,0,0,0,0,0
O=C(Nc1ccc(C(=O)N2CCOCC2)cc1)c1cccc([N+](=O)[O-])c1,0,0,0,0,0,0
CC(Nc1ccc(N2CCOCC2)cc1)C(=O)N1c2ccccc2CC1C (configuration not stated),0,0,0,-,0,84.3
COc1ccc(-c2nn3c(COc4ccccc4)nnc3s2)cc1OC,0,0,0,0,0,0
O=C(O)c1cc(O)c2c(c1)C(=O)c1cccc(O)c1C2=O,-,0,61,0,0,74
CCN(CC)CCNS(=O)(=O)c1ccc(OC)c(Br)c1,-,0,0,0,0,0
CCOC(=O)Nc1sc(=S)n(C)c1C,-,0,0,0,0,84
CC(C)c1ccc(/C=N/NC(=O)c2ccccn2)cc1,0,0,0,-,55,0
CCn1c(C)cc(/C=C2/NC(=O)N(CC(=O)Nc3cccc(C)c3)C2=O)c1C,-,85,54,0,0,0
CN(C)CCNC(=O)c1cc2sc3ccccc3c2s1,0,0,0,0,0,0
N#Cc1c(N)sc(=S)c2c1CCN(Cc1ccccc1)C2,-,0,71,0,0,0
COC(=O)N/N=C/c1ccc(-c2ccc(Cl)cc2Cl)o1,0,0,0,-,0,0
CCOCCCn1c(C)nc2c(c1=O)c1nc3ccccc3nc1n2CCC1=CCCCC1,-,65.9,0,0,0,0
N/C(=N\O)C1COc2ccccc2O1 (configuration not stated),0,0,0,0,0,84
